According to PubChem BioAssay AID720597 (Broad Institute, 2013):
Potency and affinity values are given separately.

What follows are molecules tested against NAD-dependent protein deacylase sirtuin-5, mitochondrial (Homo sapiens) (UniProt Q9NXA8) (assay: SIRT5 deacylase inhibitors, dose response, biochemical, fluorescence imaging, cherry-pick, set 6 (AID 720597;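 note: lower AMC signal can also come from blocking the trypsin step; 0% = median of neutral control wells and -100% = median of positive control wells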)). Settings: Purified SirT5, succinyl-peptide-AMC/trypsin fluorescence; series mostly up to 15 µM; activity change, negative = inhibition: at the top concentration;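 active = fitted half-maximal dose no more than twice the top valid tested dose, for compounds that lower signal; inconclusive = fit invalid, or curve flat with activity between -70 and -30; inactive = potency past limit, curve flat within ±30, or signal increasing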.
Sequence of NAD-dependent protein deacylase sirtuin-5, mitochondrial (Homo sapiens) (Q9NXA8 whole entry, looked up): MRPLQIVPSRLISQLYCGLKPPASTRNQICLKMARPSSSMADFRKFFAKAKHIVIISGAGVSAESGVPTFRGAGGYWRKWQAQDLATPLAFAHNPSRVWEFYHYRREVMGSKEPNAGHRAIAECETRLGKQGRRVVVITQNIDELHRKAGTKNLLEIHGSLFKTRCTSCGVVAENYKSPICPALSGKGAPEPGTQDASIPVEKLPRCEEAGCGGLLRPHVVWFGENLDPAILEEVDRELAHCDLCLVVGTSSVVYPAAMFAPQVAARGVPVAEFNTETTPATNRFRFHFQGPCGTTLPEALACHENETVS

Activity change, negative = inhibition, inactive:
COc1ccc(C#Cc2ccc([C@H]3[C@H]4CN(C(=O)c5cccnc5)CC(=O)N4[C@H]3CO)cc2)cc1 -7.27%
CC(C)CC#Cc1ccc2c(c1)O[C@@H](CN(C)C(=O)NC1CCCC1)[C@H](C)CN([C@H](C)CO)S2(=O)=O -5.15%
C[C@@H]1CN([C@H](C)CO)C(=O)c2cc(NS(=O)(=O)c3ccc(Cl)cc3)ccc2O[C@@H](C)CCCCO[C@@H]1CN(C)Cc1ccc2c(c1)OCO2 -15.4%
O=S(=O)(NC[C@@H]1CC[C@H]2[C@H](CN2Cc2cccc(-c3ccccn3)c2)O1)c1ccccc1 1.68%
C[C@@H]1CN([C@H](C)CO)C(=O)Cc2cc(NC(=O)Nc3ccc(F)cc3)ccc2O[C@@H]1CN(C)C 1.73%
C[C@@H]1CCCCO[C@@H](CN(C)CC2CCCCC2)[C@H](C)CN([C@H](C)CO)C(=O)c2cc(NC(=O)CCCCCC(=O)Nc3ccccc3N)ccc2O1 -23.9% [at 16 µM]
C[C@@H]1CN([C@@H](C)CO)C(=O)c2cccc(N(C)C)c2O[C@@H]1CN(C)Cc1ccccc1 35.5%
CNC[C@@H]1Oc2ccc(NC(=O)Nc3ccc(F)cc3)cc2CC(=O)N([C@H](C)CO)C[C@H]1C 3.83%
CCC(=O)N1[C@H](CO)[C@H](c2ccc(-c3ccccc3)cc2)[C@H]1CN(CC)C(C)=O 2.76%
Cc1ccc(S(=O)(=O)N(C)C[C@H]2OCCCC[C@@H](C)Oc3ccc(NS(=O)(=O)c4ccc(F)cc4)cc3C(=O)N([C@@H](C)CO)C[C@H]2C)cc1 -8.24%
COc1ccccc1-c1ccc2c(c1)O[C@H](CN(C)S(=O)(=O)c1ccc(F)cc1)[C@H](C)CN([C@H](C)CO)S2(=O)=O -19.5%
